AMA1 RON2 block – disrupts binding of P. falciparum AMA1 to RON2. AlphaScreen AMA1-biotinylated RON2 peptide binding. 0.2% of 360,000 active. Potency, µM (series often up to 58.2 µM), for the others: top-dose activity change, negative = inhibition, hits mostly inhibitors;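 further: potency means the concentration at half of the fitted maximal effect; 0% = vehicle wells and -100% = peptide control; nearly all actives have a fitted effect of over 45% in size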
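AMA1 (3D7) with his tag at 25 nM final met compounds first, then biotinylated RON2 peptide at 25 nM; detection used donor plus acceptor beads, 10 µg/mL apiece, read by AlphaScreen after 30 min at room temperature.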
Cycloheximide cs – counter-screen for Shiga toxin inhibitors: cycloheximide protein synthesis inhibition; AID 2314; 12% of 300,000 active; max response, %; cell reporter, cycloheximide protein synthesis inhibition counterscreen; in the data active means max response mostly above about 13%, no sharp cut-off; inactive means mostly below about 14%; further: read at 38.3 µM for the half of the compounds with a filed dose; 0% is about no effect
Pf growth 48h – P. falciparum growth inhibition at 48 hours (one generation) | P. falciparum luciferase growth in erythrocytes, 48 h | Potency, µM (titrated, usually from 28.7 µM), for the others: top-dose activity change, negative = inhibition, actives largely listed as inhibitors | 5.9% of 310,000 active; further: potency means the concentration at half of the fitted maximal effect; on the % scale 0 is the no-effect control and ±100 the full control effect
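A one-generation exposure of luciferase-tagged malaria parasites in RPMI 1640/Albumax erythrocyte culture, 37 C and 5% CO2. Inhibition is inferred from decreased luminescence after adding detection reagent.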
HCV inhibitor – HCV inhibition; Huh7.5.1 HCVcc-Cre infection, luciferase reporter, 44 h; Potency, µM (top dose mostly 41.8 µM), inactives show at the highest dose activity change, negative = inhibition, actives largely listed as inhibitors; 3.4% of 340,000 active; further: potency means the concentration at half of the fitted maximal effect; on the % scale 0 is the no-effect control and ±100 the full control effect
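Whole-lifecycle infectious HCVcc-Cre system; cells 1,000/well, compound then virus (~0.5 moi) added 4 h after plating, 44 h culture. Luciferase read 15 sec following 15 min substrate incubation, room temp.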
Pf growth 96h – P. falciparum growth inhibition at 96 hour, primary screen for plastid delayed-death inhibitors; P. falciparum luciferase reporter growth, 96 h; Potency, µM (top dose mostly 28.7 µM), for inactives: at the highest dose activity change, negative = inhibition, most hits filed as inhibitors; 6.9% of 320,000 active; further: potency means the concentration at half of the fitted maximal effect; on the % scale 0 is the no-effect control and ±100 the full control effect
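Delayed-death screen, second-generation endpoint: infected erythrocytes, 2% hematocrit, 0.05% parasitemia final; 96 hours at 37 C, 5% CO2; luciferase detection reagent; luminescence decrease equals reduced growth.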
Shiga toxin inh – Shiga toxin inhibition. Vero cells, Shiga toxin protein synthesis inhibition reporter. inhibition, % at 38.7 µM. 9.2% of 290,000 active; in the data active means inhibition mostly above about 28%, no sharp cut-off; inactive means mostly below about 43%; further: 0% is about no effect
Numbers without * were called inactive; i = inactive; ? = inconclusive; nt = not tested or not shown; [ ] = another dose, or the depositor's remark. Compounds with a hit are over-represented: about 21% of the library has one in this group of screens. Unless noted, the call rests on the fitted dose curve; in most records, active means well fitted curve in the direction sought with a large enough effect; inconclusive means small, poorly fitted or top-dose-only effect, or another doubt; inactive means no such curve, though single readings can be large; an effect the other way counts as inactive or inconclusive.

SMILES	AMA1 RON2 block	Cycloheximide cs	Pf growth 48h	HCV inhibitor	Pf growth 96h	Shiga toxin inh
Cc1nc(N2CCN(c3ccccc3)CC2)c2c3c(sc2n1)CCC3	nt	-2.0	?	nt	?	31.3
O=C(NCCCNC(=O)c1ccc(-c2cccc(Cl)c2)o1)c1cnccn1	3.2%	-6.3	?	-4.4%	0.0%	5.9
COc1ccc(-c2coc3c(CN4CCCCC4)c(O)c(CN4CCCCC4)c(O)c3c2=O)cc1	nt	-2.0	5.86µM*	-23.7%	88.4%	-16.5
CC(=O)c1c(C)[nH]c(C(=O)Nc2cc(C)cc(C)c2)c1C	-9.1%	-2.3	nt	?	5.86µM*	2.7
O=C1c2ccccc2-c2onc3ccc(NCCCn4ccnc4)c1c23	23.8µM*	-2.3	nt	12.6µM*	13.1µM*	-6.5
COc1ccccc1N1CCN(C(=O)C(C)N(c2ccc(C)c(C)c2)S(C)(=O)=O)CC1 (stereo unspecified)	-3.0%	-3.7	?	?	11.7µM*	-3.5
COc1ccccc1C1CC(c2ccc(Cl)cc2)Nc2ncnn21 (stereo unspecified)	-3.0%	3.2	13.1µM*	9.2%	-1.3%	-5.7
O=[N+]([O-])c1ccc(NN=CCCc2ccccc2)nc1	44.1%	nt	nt	?	nt	nt
CC(C)NCC(O)COc1ccc2c(c1)CCC2 (stereo unspecified)	14.9%	32.5*	-2.9%	-2.4%	16.7%	110.0*
CC(Sc1nc2ccccc2n1C)C(=O)NC(c1ccccc1)c1ccccc1 (stereo unspecified)	-4.8%	4.0	9.28µM*	-18.7%	5.86µM*	-3.9
C(=N/Nc1nc(-c2ccccc2)cc(-c2ccccc2)n1)/c1cccnc1	-1.0%	61.4*	?	?	-15.3%	68.8*
CCCc1cc(=O)oc2cc(C)cc(OC(C)C(=O)NCCN3CCOCC3)c12 (stereo unspecified)	0.0%	8.5	10.4µM*	-10.7%	9.28µM*	9.6
O=c1cc[nH]c2c(Cl)cccc12	-5.1%	20.7*	162.1%	20.6%	0.0%	40.7*
Cc1ccc(NC(=O)NC(=O)N(c2ccccc2)S(C)(=O)=O)cc1	0.1%	26.8*	11.4%	11.2%	-20.4%	50.1*
COc1ccc(NC(=O)c2ccccc2NC(=O)c2ccccc2C(=O)O)c(OC)c1	-9.9%	11.3*	?	-4.6%	48.5%	53.2*
O=C(O)c1ccc(CNC(=O)C2CCN(S(=O)(=O)c3cccs3)CC2)cc1	11.9%	nt	nt	nt	nt	nt
Cc1cc(C(=O)NNC(=O)/C=C/c2ccc(F)cc2)c(C)o1	21.5%	-1.4	30.6%	-5.3%	36.6%	25.2
CCCCCCn1c(=O)[nH]c2nc3cc(N)c(C)cc3nc2c1=O	4.5%	3.1	-11.6%	?	?	-13.2
Cc1cc(Cl)ccc1OCCCC(=O)N1CCCCC1	5.8%	34.8*	nt	-10.3%	?	37.2
CC(=O)c1cc(-c2ccc(F)cc2)n(CCC(=O)Nc2cccc(C)n2)c1C	-0.1%	14.9	-5.3%	-28.9%	13.2%	4.7
Cc1[nH]c2ccccc2c1CCN(Cc1cccnc1)C(=S)NC(C)(C)C	-2.9%	-1.8	11.5%[0.00184 µM]	-13.1%	13.1µM*	-8.1
O=C(O)c1cc(-c2ccc(-c3c(-c4ccc5c(c4)OCO5)noc3-c3ccsc3)cc2)nc2ccccc12	11.1%	35.9*	2.4%	?	?	60.6*
O=C(CSc1nccc(=O)[nH]1)NC1CCCCCCC1	13.0%[11.6 µM]	nt	nt	0.4%	nt	nt
COC(=O)c1ccc(N=Nc2ccccc2)cc1	?	32.1*	232.3%	14.4%	i	79.4*
C=C1C(=O)[C@]23[C@H](O)[C@H]1CC[C@H]2[C@@]12COC3(O)[C@H](O)[C@@H]1C(C)(C)CC[C@@H]2O	nt	-5.4	nt	nt	nt	-14.6
SMILES	AMA1 RON2 block	Cycloheximide cs	Pf growth 48h	HCV inhibitor	Pf growth 96h	Shiga toxin inh
CC(=O)N1CC(C)Sc2ccc(S(=O)(=O)NC3CCCCC3C)cc21 (stereo unspecified)	11.6%	-2.8	-19.4%	?	7.1%	-0.8
O=C(O)CCC(=O)Nc1nc(-c2ccccc2)cs1	-4.1%	-1.5	20.8%	2.9%	nt	-9.9
Cc1ccc(OCCNC(=O)c2ccccc2F)cc1	1.8%	21.2*	-5.4%	14.0%	-5.4%	40.3*
Cc1ccc(S(=O)(=O)N/N=C\c2ccc3c(c2)OCO3)cc1	-0.9%	15.7*	-1.6%	4.6%	7.8%	40.6
COc1ccc(-n2c(N)c(-c3nc4ccccc4n3C)sc2=S)cc1	81.9%	10.1	0.928µM*	-15.7%	28.4%	20.2
Fc1cccc(Cc2c(-c3cccc(Cl)c3)nc3ccc(Cl)cn23)c1	9.1%	nt	nt	nt	nt	nt
CC(=O)Nc1sc(N/N=C/c2ccc(N(C)C)cc2)nc1-c1ccc(C)cc1	17.0%	25.1*	2.08µM*	-5.0%	4.65µM*	57.5*
O=C(CSc1nnc2c(n1)[nH]c1ccc(F)cc12)NCc1ccc(F)cc1	3.7%	-4.4	14.8%	21.9%	?	2.3
Cc1c(NS(=O)(=O)c2cc(C(=O)N(C)Cc3ccccc3)ccc2Cl)c(=O)n(-c2ccccc2)n1C	-0.8%	nt	nt	-4.1%	nt	nt
COc1ccc(CNC(=O)CSc2nnc3c(n2)[nH]c2ccc(F)cc23)cc1	3.4%	-8.9	2.4%	-7.5%	-4.2%	-2.2
COc1ccc2nc(NC(=O)c3ccc(NC(=O)C4CCCO4)cc3)sc2c1 (stereo unspecified)	1.0%	18.6*	?	?	14.0%	16.5
O=C(CSCc1ccc(Br)cc1)N1CCCC1	6.7%	25.0*	8.4%	14.5%	?	27.3
CCCN(CC(=O)Nc1ccccc1OC)C(=O)CSC(=S)N1CCCC1	-5.3%	nt	?	?	?	nt
CCCc1nnc(NC(=O)CCC(=O)Nc2ccc(Cl)cc2)s1	-0.6%	0.3	17.9%	1.8%	-5.7%	-1.2
O=C(NCCCN1CCOCC1)c1sc2cc(Cl)ccc2c1Cl	-9.9%	15.2	25.1%	-6.1%	-1.8%	34.4
O=C(NCCCN1CCc2ccccc2C1)C1CCN(c2nnc(-n3cccc3)s2)CC1	-3.6%	12.5	4.15µM*	?	?	17.2
COc1ccc(C(=O)O/N=C(\N)Cc2cccs2)cc1OC	5.0%	-4.5	?	?	-25.5%	-19.3
O=C(Cc1cccc(NC(=O)C2CCCN(C(=O)CCc3ccccc3)C2)c1)Nc1ccc(C(=O)N2CCOCC2)cc1 (stereo unspecified)	-2.9%	nt	nt	-6.0%[8.37 µM]	nt	nt
Nc1ccc(C(=O)NCCCSc2ccccc2)cc1[N+](=O)[O-]	-4.9%	1.6	-4.5%	-9.4%	?	-8.5
CCCCC[C@]12Cc3ccccc3C(O1)C1=C(CC(C)(C)CC1=O)O2	nt	-3.2	34.1%[5.75 µM]	nt	?	i
COc1cccc(CNC(C)(C)CO)c1OCc1ccc(Cl)cc1	-3.1%	-2.7	?	-11.4%	-11.1%	-10.4

Screens: PubChem, National Center for Advancing Translational Sciences (NCATS)
